Inconclusive results are not listed. A number with no mark means an inactive call. The call rests on the fitted dose curve; in most records, active means well fitted cell-killing curve with a large enough effect in the repeat runs; inconclusive means weak or mixed curves; inactive means flat fitted curve, though single readings scatter. Non-standard residues stand in square brackets, D forms with d. Residues, ends and D or L forms follow the SMILES beside them. *: point of attachment. Sta = CC(C)C[C@H](N)[C@@H](O)CC(=O)O; Isovaleryl = CC(C)CC(=O)*
Assay: qHTS assay to identify small molecule antagonists of the TGF-beta/Smad signaling pathway - cell viability counter screen (AID 1346824); further: nearly all actives have a fitted effect of over 50% in size
Conditions: SBE-bla HEK293T viability, CellTiter-Glo luminescence; series mostly up to 76.8 µM; viability change, negative = cytotoxic: at the top concentration
Excerpt: U.S. Tox21 Program National Center for Advancing Translational Sciences [NCATS] NIH Chemical Genomics Center [NCGC] U.S. Environmental Protection Agency [EPA] National Institutes of Environmental Health Sciences [NIEHS] National Toxicology Program [NTP] U.S. Food and Drug Administration [FDA] Tox21 Assay Overview: Transforming growth factor beta (TGF-beta) superfamily consists of a large number of structurally related dimeric proteins that act as hormones or local mediators in regulating a wide range of biological functions. This superfamily includes TGF-betas themselves, the bone morphogenetic proteins (BMPs) and the activins. These ligands induce oligomerization of serine/threonine receptor kinases and phosphorylate the cytoplasmic signaling molecules of Smad protein family. CellSensor SBE-bla HEK 293T cell line (Life Technologies, Carlsbad, CA), responsive to TGF-beta was used to screen Tox21 10K compound library for identification of agonists/antagonists of the Smad signaling pathway. This cell line contains a beta-lactamase reporter gene under control of the Smad binding element (SBE) stably integrated into HEK 293T cells. Also cytotoxicity of the compounds was tested in parallel by measuring the cell viability using CellTiter-Glo assay system in the same wells.
Tox21 Assay Protocol Summary: SBE-bla HEK 293T cells were dispensed at 4,000/well in 5 uL of assay medium into black wall/clear-bottom 1536-well plates using a Multidrop Combi (ThermoFisher Scientific, Waltham, MA) dispenser. After the assay plates were incubated at 37 C and 5% CO2 for an overnight, 23 nL of compounds dissolved in DMSO, positive controls or DMSO only was transferred to the assay plate by a Pintool station (Kalypsys, San Diego, CA). Compound transfer was followed by the addition of 1 uL of 0.25 ng/mL TGF-beta1 or assay buffer using two separate tips of Flying Reagent Dispenser (FRD, Aurora Discovery, San Diego, CA). The assay plates were incubated at 37 C and 5% CO2 for 5 hr. One uL of LiveBLAzer B/G FRET substrate (Life Technologies) was added using a Flying Reagent Dispenser (FRD, Aurora Discovery, San Diego, CA) and the plates were incubated at room temperature for 2 hr. Fluorescence intensity (405 nm excitation, 460 nm and 530 nm emissions) was measured using an Envision plate reader (PerkinElmer, Shelton, CT). For cytotoxicity read, 4 uL of CellTiter-Glo reagent (Promega Corporation, Madison, WI) was added to each well of the assay plates using FRD. After 30 min incubation at room temperature, the luminescence intensity was measured using ViewLux plate reader (PerkinElmer).
On the % scale 0 is the no-effect control and ±100 the full control effect.

Structure (SMILES)	viability change, negative = cytotoxic
CNC(C)=O	14.3%
CC(=O)Nc1ccc(S(=O)(=O)Nc2cc(C)on2)cc1	8.01% [at 35.3 µM]
CCCCCCCCCCCCCC(=O)OCC	1.81%
Cc1ccccc1OCC(=O)O	20%
CNC(=O)c1c(I)c(NC(C)=O)c(I)c(C(=O)O)c1I	3.01% [at 35.3 µM]
CN(C)c1ccncc1	-6.79%
O=C(O)/C=C(\CC(=O)O)C(=O)O	4.58% [at 35.3 µM]
CCCCC(CC)COC(=O)CC#N (stereo not given)	-8.18%
CCCCCCCCCCCBr	4.65% [at 35.3 µM]
Nc1cc(S(=O)(=O)O)ccc1O	-4.42%
CC(C)CC(=O)N[C@H](C(=O)N[C@H](C(=O)N[C@@H](CC(C)C)[C@@H](O)CC(=O)N[C@@H](C)C(=O)N[C@@H](CC(C)C)[C@@H](O)CC(=O)O)C(C)C)C(C)C (Isovaleryl-VV[Sta]A[Sta]-OH)	4.96% [at 35.3 µM]
CCCCc1ccc(Cl)cc1	14.2%
CN(C)CCc1c[nH]c2ccc(C[C@H]3COC(=O)N3)cc12	-0.69% [at 35.3 µM]
Cc1cc(=O)oc2cc(O[C@@H]3SC[C@@H](O)[C@H](O)[C@H]3O)ccc12	5.24% [at 35.3 µM]
C=CCOC(=O)CCCCCCCC	-11%
COCCCOc1cc(C[C@@H](C[C@H](N)[C@@H](O)C[C@H](C(=O)NCC(C)(C)C(N)=O)C(C)C)C(C)C)ccc1OC	4.51% [at 35.3 µM]
C=CCCCCCCCCCCCCCC	-0.4% [at 15.8 µM]
CN1CCN(C(=O)C2CCCCC2)CC1	2.15% [at 35.3 µM]
CCOCCOCCOC(C)=O	0.601%
CCCCN(CCCC)CCCCCCN(CCCC)CCCC	-20.1%

Structure (SMILES)	viability change, negative = cytotoxic
OCCC(F)(F)C(F)(F)C(F)(F)C(F)(F)C(F)(F)C(F)(F)F	-1.36%
CC1=C(O)C(=O)CO1	1.72%
Cc1ccc(S(=O)(=O)NC(=O)NN2CC3CCCC3C2)cc1 (stereo not given)	3.85% [at 35.3 µM]
CCOC(=O)COc1ccc2c(C)c(CCN(CC)CC)c(=O)oc2c1Cl	6.83% [at 35.3 µM]
COc1cc(S(N)(=O)=O)cc(C(=O)O)c1OC	13.7% [at 35.3 µM]
CC(=O)Oc1ccc(C(C)=O)cc1	-16.2%
CC(=O)c1ccc2ccc3ccccc3c2c1	4.28%
CSC(=O)c1cccc2nnsc12	-16.2%
COc1cnc(NS(=O)(=O)c2ccc(N)cc2)nc1	-6.72% [at 35.3 µM]
COC(C)(C)CC(C)=O	1.22%
CC(=O)SCC(CC(=O)c1ccc(C)cc1)C(=O)O (stereo not given)	-6.54% [at 35.3 µM]
CCCCC(O)/C=C(C)/C=C/C=C/C(=O)N1CCCC1=O (stereo not given)	5.84% [at 35.3 µM]
CCCCCC(CC)OC(=O)CCCOc1ccc(Cl)cc1Cl (stereo not given)	-10.9%
c1cc2ccc3ccc4ccc5cccc6c(c1)c2c3c4c56	5.15% [at 2.72 µM]
O=C1Nc2ccccc2C1=O	7.95%
O=C1CC2(CCCC2)CC(=O)N1CCNCC1COc2ccccc2O1 (stereo not given)	1.63% [at 35.3 µM]
CCCCCCC(=O)c1ccccc1	12%
CCN(CC)CC	19.4%
CCCCCCCC(=O)N(C)C	-2.19%
CCCCS	12.1%

Source: PubChem BioAssay (Tox21)
